Source: PubChem (National Center for Advancing Translational Sciences (NCATS))
In the library only some 21% were active in any assay of this set; here they are far more common.
SARS PLP yeast – SARS-CoV PLP inhibition in yeast; S. cerevisiae expressing SARS-CoV PLpro, growth rescue; Potency, µM (top dose mostly 32.9 µM), for the others: at the highest dose activity, positive = growth rescue, most hits filed as activators; actives 0.19% (n = 330,000); calls by dose curve; note: potency is the fitted concentration of half-maximal effect; 0% is about no effect; nearly all actives have a fitted effect of over 55% in size
Pf growth 48h – inhibits P. falciparum growth in the first generation, 48 h; P. falciparum luciferase growth in erythrocytes, 48 h; Potency, µM (top dose mostly 28.7 µM), for the others: at the top dose activity change, negative = inhibition, usual class: inhibitors; actives 5.9% (n = 310,000); AID 504832; note: potency is the fitted concentration of half-maximal effect; % is set by controls: 0 for no effect and ±100 for the full control effect
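Here the parasites carry a stable luciferase gene and grow inside erythrocytes in Albumax-based RPMI medium with compound for one erythrocytic cycle. Activity is scored as loss of luminescent signal.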
CHX counter – affects cycloheximide protein synthesis inhibition readout, counter-screen | cell reporter, cycloheximide protein synthesis inhibition counterscreen | max response, % | actives 12% (n = 300,000) | AID 2314; in the data active = max response mostly above about 13%, no sharp cut-off; inactive = mostly below about 14%; note: read at 38.3 µM for the half of the compounds with a filed dose; 0% is about no effect
Shiga toxin inh – inhibitors of Shiga toxin in Vero cells; Vero cells, Shiga toxin protein synthesis inhibition reporter; inhibition, % at 38.7 µM; actives 9.2% (n = 290,000); in the data active = inhibition mostly above about 28%, no sharp cut-off; inactive = mostly below about 43%; note: 0% is about no effect
Pf growth 96h – inhibits malaria parasite growth, 96 h | P. falciparum luciferase reporter growth, 96 h | Potency, µM (highest dose often 28.7 µM), for inactives: top-dose activity change, negative = inhibition, actives largely listed as inhibitors | actives 6.9% (n = 320,000) | AID 504834; note: potency is the fitted concentration of half-maximal effect; % is set by controls: 0 for no effect and ±100 for the full control effect
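Cell-based qHTS: luciferase-tagged P. falciparum in erythrocytes (2% hematocrit, 0.05% parasitemia final) incubated with compounds for 96 hours, 37 C, 5% CO2; luciferase detection reagent then added and luminescence measured.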
NS1 inh – influenza NS1 inhibition; Potency, µM (top dose mostly 46.1 µM), without a hit: at the top dose activity, positive = more growth; AID 2326; actives 0.4% (n = 270,000); calls by dose curve; note: potency is the fitted concentration of half-maximal effect; actives are rising curves; nearly all actives have a fitted effect of over 50% in size
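S. cerevisiae expressing influenza A NS1, grown in glucose, washed, then diluted 1:100 into pH 6.0 -URA galactose medium with 23 nl compound. Growth recovery read as OD600; NS1-free strain serves as control.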
* hit, by the source's call; ? = inconclusive; / = no result given; + = active, no number; [ ] = another dose, or the depositor's remark. Unless noted, calls come from the whole dose curve; as a rule, active = well fitted inhibition curve with a large enough effect; inconclusive = small, poorly fitted or top-dose-only effect, or another doubt; inactive = no such curve, though single readings can be large or run the other way.

SMILES | SARS PLP yeast | Pf growth 48h | CHX counter | Shiga toxin inh | Pf growth 96h | NS1 inh
CCCc1cc(=O)[nH]c2nnc(SCC(=O)NC3CCCCC3)n12 | -6% | 2% | / | / | -10% | /
CCc1c(C)nc(SCC(=O)c2ccc(C)c(C)c2)[nH]c1=O | -3% | -3% | 19* | 44 | -2% | -12%
COc1ccc2nc(NC(=O)c3cccc(OCc4c(C)noc4C)c3)sc2c1 | 8% | -59% | 44* | 118* | -95% | 3%
O=[N+]([O-])c1ccc2nc(CCCc3nc4ccc([N+](=O)[O-])cc4[nH]3)[nH]c2c1 | -1% | -26% | 15 | 53* | 52% | -1%
Cc1cc(C)c2oc(C(=O)N3CCN(Cc4ccccc4)CC3)cc(=O)c2c1 | 1% | ? | -5 | -5 | ? | -2%
Cc1ccc2cccc(OCC(=O)c3cc(C)n(Cc4ccco4)c3C)c2n1 | 2% | 13µM* | 25* | 101 | ? | /
Fc1ccc(-c2nnn(Cc3nc4ccccc4s3)n2)cc1 | -15% | 27% | 12* | 36 | / | -99%
COc1ccc(Cc2nnc(NC(=O)c3cccc([N+](=O)[O-])c3)s2)cc1 | 1% | 20% | 23* | 32 | 10% | 4%
O=Cc1ccc(OCc2ccccn2)cc1 | -12% | 16% | 21* | 40* | -13% | -26%
Cc1ccc(CNC(=O)CS(=O)Cc2nc(-c3ccccc3F)oc2C)cc1 (configuration not stated) | 1% | 9% | 2 | -9 | 30% | 22%
N#C[C@@H]1[C@@H]2C(=O)N(c3ccc4c(c3)OCCO4)C(=O)[C@@H]2C2c3ccccc3C=CN21 (some centres not stated) | -13% | ? | 16 | 30* | 17% | 26%
CCOc1cc(NC(=S)Nc2ccccc2)c(OCC)cc1NC(=O)c1ccc(OC)cc1 | -11% | 12µM* | 21* | 10 | ? | ?
CCOc1ccc(S(=O)(=O)N2CCCC(C(=O)NCc3ccco3)C2)cc1 (configuration not stated) | 2% | -6% | -1 | 0 | 6% | 9%
O=C(NC1CCN(C(=O)Nc2cccc(Cl)c2)CC1)C1CCCCC1 | 0% | -13% | 1 | 23 | 1% | 11%
CCS(=O)(=O)N1CCN(S(=O)(=O)c2ccc3c(c2)OCCO3)CC1 | ? | 0% | -2 | 20 | ? | 21%
C=CCn1c(SCC(C)=O)nc2scc(-c3ccc(C)o3)c2c1=O | / | 143% | 20* | 19* | 14% | 8%
COc1cc(C(C(=O)NC2CCCC2)N(C(=O)c2snc(C(N)=O)c2N)c2ccccc2)cc(OC)c1OC (configuration not stated) | 0% | ? | -2 | 5 | 8.3µM* | ?
O=C(NCC1CCN(C(=O)c2ccc([N+](=O)[O-])cc2)CC1)C(=O)Nc1ccccc1 | 2% | 3% | 18 | 5 | 15µM* | /
COc1ccc(/C(N)=N/OC(=O)c2c(-c3ccccc3Cl)noc2C)cc1OC | -1% | ? | 25 | 9 | -7% | 4%
COc1ccccc1N1CCN(C(c2cccs2)C(C)NS(=O)(=O)c2ccccc2)CC1 (configuration not stated) | 0% | ? | -1 | 3 | 7.4µM* | /
Cc1ccc(C(=O)Nc2cccc(C(=O)N/N=C/c3ccc(O)cc3)c2)cc1 | 3% | 112% | 28* | 34 | ? | -2%
CCO[C@@H]1OC(C(=O)N2CCN(Cc3ccccc3)CC2)=C[C@H](c2csc3ccccc23)[C@H]1CCCO | -1% | ? | -3 | -19 | 6.6µM* | -9%
CCCCNC(=O)c1ccc(NC(=O)CC2SC(N3CCCC3)=NC2=O)cc1 (configuration not stated) | -7% | ? | / | / | ? | /
Cc1cc(C)c(NC(=O)C2=COCCO2)c(C)c1 | -1% | 46% | / | / | 90% | /
COc1ccc(C(=O)NNC(=O)c2snnc2C)cc1 | 0% | 13% | 17 | 42* | -10% | 3%
SMILES | SARS PLP yeast | Pf growth 48h | CHX counter | Shiga toxin inh | Pf growth 96h | NS1 inh
COc1ccc(C2c3[nH]c4ccccc4c3CCN2C(=O)Cc2nonc2C)c(F)c1 (configuration not stated) | -2% | 10µM* | 37* | 109* | ? | -11%
Fc1ccc(-c2nc3c(Cl)cc(C(F)(F)F)cn3c2Cl)cc1 | -1% | 73% | 32* | + | 63% | 13%
CCN(CC)CCNC(=O)c1ccc(NC(=O)Nc2cccc3ccccc23)cc1 | -2% | 13µM* | -4 | -9 | 9.3µM* | -10%
CC(=O)c1ccc(NC(=O)C2CCCN(S(=O)(=O)c3c(C)[nH]c(=O)[nH]c3=O)C2)cc1 (configuration not stated) | 0% | 157% | 19 | 1 | 4.1µM* | /
COC(=O)c1ccc2c(c1)c(C#Cc1ccccc1)c(-c1ccccc1)n2C | 12% | / | 60* | + | / | /
N#Cc1c(Cl)nsc1NC(=O)c1ccccc1 | -24% | ? | 31* | 132* | 0% | /
Nc1cccc(-c2nc3cc(S(=O)(=O)c4ccc5oc(-c6cccc(N)c6)nc5c4)ccc3o2)c1 | -3% | ? | 4 | 20 | -19% | 20%
O=C(CSc1ccc(-c2cccs2)nn1)c1cccs1 | -2% | 46% | 46* | 104* | 10% | /
Cc1ccc(CN2CC(C(=O)NNC(=O)c3ccc(F)cc3)CC2=O)cc1 (configuration not stated) | -9% | 2% | / | / | 9% | /
COc1ccc(N2C(=O)C(F)(F)C2c2ccc(C)cc2)cc1OC (configuration not stated) | 0% | -3% | -1 | -5 | -3% | /
CC/C(=C\C1CCCCC1)C(NP(=O)(c1ccccc1)c1ccccc1)c1ccccc1 (configuration not stated) | -46% | 9.3µM* | -6 | -13 | 6.6µM* | 21%
O=C(CSc1ccc(Br)cc1)Nc1ccccc1Oc1ccccc1 | -3% | -29% | 12 | 2 | ? | 4%
O=C(c1cc2nc(-c3ccc(F)cc3)cc(C(F)(F)F)n2n1)N1CCCCC1c1cccnc1 (configuration not stated) | -20% | 3.7µM* | 5 | -2 | -51% | /
Cc1ccc(N(C)/N=C/c2ccc(Cl)cc2Cl)nn1 | 1% | 30% | 16* | 16 | 39% | -2%
CC[C@@]12C(=O)N(c3cccc(C)c3)C(=O)N1[C@H](c1ccc(OC)cc1)[C@@H]1C(=O)N(C(C)(C)C)C(=O)[C@@H]12 | 3% | ? | -4 | 1 | ? | 2%
O=[N+]([O-])c1ccc(NCCc2ccccc2)c(Br)c1 | -6% | / | 11 | 35 | 4% | -6%
CC(C)(C)c1ccc(C(=O)Nc2ccc(C(=O)N3CCCC3)cc2)cc1 | ? | ? | 4 | 19 | -20% | -12%
c1coc(Cn2c(-c3ccco3)nc3ccccc32)c1 | -3% | 39% | 17* | 45* | -1%[5.75 µM] | -150%
O=C1Nc2cc3c(cc2C1=O)sc1ccccc13 | -3% | 9% | -3 | 7 | 12% | -3%
Cc1ccc(N=C(NOC(=O)c2ccccc2)c2nonc2N)c(C)c1 | -7% | ? | -4 | -5 | 5.9µM* | 0%
